Drawing on paper PMC11062922 (Nature Chemical Biology, 2023), this text covers potency estimated from few doses for 17 compounds.

Common to all, as to parameters: species or system human, MV4-11 + K-562 + COLO205 + SK-N-BE2 + OVCAR-8
The subject of test [1] is AURKA. To be noted: read-out: apparent Kd; compound concentrations:100 nM and 1000 nM (sheet 'Samples'); n = 1.
Test [2] relates to CHEK1. To be noted: read-out: apparent Kd; compound concentrations:100 nM and 1000 nM (sheet 'Samples'); n = 1.
Test [3] relates to MARK3. To be noted: read-out: apparent Kd, n = 1.
For test [4], the system named is STK4. The note with it: read-out: apparent Kd, n = 1.
Test [5] concerns TNK2. The note with it: read-out: apparent Kd, n = 1.
For test [6], the system named is ATM. To be noted: read-out: apparent Kd, n = 1.
The subject of test [7] is PRKACA. The note with it: read-out: apparent Kd, n = 1.
Test [8] has as its system PRKACB. The note with it: read-out: apparent Kd, n = 1.
Test [9] concerns EPHA4. The note with it: read-out: apparent Kd, compound concentrations: 100 nM and 1000 nM (sheet 'Samples'), n = 1.
Test [10] relates to EPHA5. To be noted: read-out: apparent Kd, compound concentrations: 100 nM and 1000 nM (sheet 'Samples'), n = 1.
Test [11] relates to EPHB2. To be noted: read-out: apparent Kd, compound concentrations: 100 nM and 1000 nM (sheet 'Samples'), n = 1.
Test [12] concerns EPHB4. To be noted: read-out: apparent Kd, compound concentrations: 100 nM and 1000 nM (sheet 'Samples'), n = 1.
The subject of test [13] is PRKAG2. The note with it: read-out: apparent Kd, compound concentrations: 100 nM and 1000 nM (sheet 'Samples'), n = 1.
Test [14] relates to TNK1. To be noted: read-out: apparent Kd, compound concentrations: 100 nM and 1000 nM (sheet 'Samples'), n = 1.
Test [15] has as its system CAMKK2. To be noted: read-out: apparent Kd, compound concentrations: 100 nM and 1000 nM (sheet 'Samples'), n = 1.
In test [16] the test system is CDK16. The note with it: read-out: apparent Kd, compound concentrations: 100 nM and 1000 nM (sheet 'Samples'), n = 1.
Test [17] deals with RPS6KA4. To be noted: read-out: apparent Kd; compound concentrations:100 nM and 1000 nM (sheet 'Samples'); n = 1.
Test [18] relates to CSNK1D. To be noted: read-out: apparent Kd; compound concentrations:100 nM and 1000 nM (sheet 'Samples'); n = 1.
Test [19] relates to MAPK9. The note with it: read-out: apparent Kd, n = 1.
For test [20], the system named is BCR. The note with it: read-out: apparent Kd; compound concentrations: 100 nM and 1000 nM (sheet 'Samples'), CATDS: 2.3215110623404499E-2; n = 1.
[21] abbreviates: compound concentrations:100 nM and 1000 nM (sheet 'Samples').

Where two headings read alike, the source gives them in different places.

As for `O=C(Nc1n[nH]c2nc(-c3ccccc3O)ccc12)C1CC1` [SB-711880], the potency estimated from few doses was 286 nM in [1]; 967 nM in [2]; 1610 nM in test [3] (setting [21]); 345 nM in [4] (setting [21]); 517 nM in test [5] (setting [21]).

Consider `CC(C)N1CC(=O)N(C)c2cnc(Nc3cccc(S(=O)(=O)CCN4CCOCC4)c3)nc21` [BI00009348], for which the potency estimated from few doses in test [6] (compound concentrations: 100 nM and 1000 nM (sheet 'Samples'), CATDS: 0.21813144295739101) was 112 nM.

On to `Cl.Cl.NC[C@H](CC1CCCCC1)NC(=O)c1ccc(-c2ccnc3[nH]ccc23)s1.NC[C@H](CC1CCCCC1)NC(=O)c1ccc(-c2ccnc3[nH]ccc23)s1` [GSK1581428A], for which the potency estimated from few doses in [7] (setting [21]) was 31 nM; in test [8] (setting [21]) it was 49.7 nM.

Take `Cn1cc(C2=C(c3ccc(OC[C@@H](O)CO)cc3)C(=O)NC2=O)c2ccccc21` [RO3208546-000]: the potency estimated from few doses in [9] (CATDS: 3.51410618583008E-2) was 1520 nM; in [10] (CATDS: 3.9302113752780102E-2), 1120 nM; in test [11] (CATDS: 4.4288817418137498E-2) it was 840 nM; in [12] (CATDS: 6.3567639225114006E-2), 415 nM; in test [13] (CATDS: 4.1666716087244697E-2) it was 967 nM; in test [14] (CATDS: 0.384256828153267), 31.7 nM. The potency estimated from few doses in test [5] (compound concentrations: 100 nM and 1000 nM (sheet 'Samples'), CATDS: 6.2991293235435897E-2) is 422 nM.

As for `Cl.Cl.NCC(NC(=O)c1cc(-c2ccnc3[nH]ccc23)cs1)c1ccccc1.NCC(NC(=O)c1cc(-c2ccnc3[nH]ccc23)cs1)c1ccccc1` (stereo not drawn) [GSK1229959A], the potency estimated from few doses in test [15] (CATDS: 1.7349658835090001E-2) is 1720 nM; in test [16] (CATDS: 1.6665892971292499E-2), 2280 nM; in test [7] (compound concentrations: 100 nM and 1000 nM (sheet 'Samples'), CATDS: 5.4700328593155198E-2), 27.5 nM; in [8] (compound concentrations: 100 nM and 1000 nM (sheet 'Samples'), CATDS: 4.1114005800974601E-2), 56 nM.

Turning to `Cl.Cn1cc(C2=C(c3c4n(c5ccccc35)CCNC4)C(=O)NC2=O)c2ccccc21` [RO0318365-001], the potency estimated from few doses in test [10] (CATDS: 5.66388945901121E-2) is 1210 nM.

As to `CCn1c(-c2nonc2N)nc2cncc(C(=O)N3CC[C@H](N)C3)c21.Cl` [SB-772077-B], the potency estimated from few doses in [7] (setting [21]) was 790 nM; in test [17], 82.6 nM.

As to `NS(=O)(=O)c1ccc(N/N=C2\C(=O)Nc3ccc4ncccc4c32)cc1` [GW305178X], the potency estimated from few doses in test [4] (compound concentrations: 100 nM and 1000 nM (sheet 'Samples'), CATDS: 4.4831401788358302E-2) was 1360 nM.

With `CNc1nccc(-c2ccc3c(N)n[nH]c3c2)n1` [GSK2206003A], the potency estimated from few doses in test [3] (compound concentrations: 100 nM and 1000 nM (sheet 'Samples'), CATDS: 5.1673366030294897E-2) is 1410 nM.

Regarding `CN(C)c1ccc2c(c1)/C(=C/Nc1ccc(S(N)(=O)=O)cc1)C(=O)N2` [GW416469X], the potency estimated from few doses in [4] (compound concentrations: 100 nM and 1000 nM (sheet 'Samples'), CATDS: 7.4915408427864094E-2) was 1510 nM.

`NS(=O)(=O)c1cccc(-c2ccc3c(NC(=O)C4CC4)n[nH]c3c2)c1` [SB-741905]: the potency estimated from few doses in test [6] (compound concentrations: 100 nM and 1000 nM (sheet 'Samples'), CATDS: 0.31609765928995098) is 205 nM.

Regarding `Cc1occc1-c1nc(N)c(OC[C@@H](N)Cc2c[nH]c3ccccc23)cc1-c1cc2c(C)n[nH]c2cn1` [GSK1660450B], the potency estimated from few doses in test [18] is 452 nM; in test [3] (setting [21]) it was 1250 nM; in test [7] (setting [21]), 8.55 nM; in test [8] (setting [21]), 18.6 nM; in [4] (setting [21]) it was 105 nM.

With `Cl.Nc1nc(-c2ccc3c(c2)C(=Cc2cc(Br)c(O)c(Br)c2)C(=O)N3)cs1` [GW407323A], the potency estimated from few doses in test [16] (CATDS: 4.1043878899959203E-2) is 464 nM.

With `O=C1N=C(NCCc2cccs2)S/C1=C\c1ccc2ncccc2c1` [RO4508348-000], the potency estimated from few doses in test [6] (compound concentrations: 100 nM and 1000 nM (sheet 'Samples'), CATDS: 0.23427621692245501) is 314 nM.

Turning to `Cc1cc(NC(=O)c2cccc(NC(=O)/C=C/CN(C)C)c2)ccc1Nc1nccc(-c2cccnc2)n1` [JNK-IN-7], the potency estimated from few doses in test [6] (setting [21]) is 273 nM; in [18] it was 1190 nM; in [19] (setting [21]), 6.45 nM.

For the compound `CCC(CC)(CC)n1cnc2c(N)ncnc21` [SKF-97620], the potency estimated from few doses in test [6] (compound concentrations: 100 nM and 1000 nM (sheet 'Samples'), CATDS: 0.160358426493935) is 43.6 nM.

Regarding `Cl.Cn1c(=O)c(Cc2ccccc2F)cc2cnc(NC3CCOCC3)nc21` [RO3305377-001], the potency estimated from few doses in test [20] was 783 nM; in [15] (CATDS: 1.7496919808973301E-2), 1640 nM; in [9] (CATDS: 2.0796665862367499E-2) it was 1010 nM; in [10] (CATDS: 2.9701717682633799E-2) it was 481 nM; in test [11] (CATDS: 2.7488679205580801E-2), 555 nM; in test [12] (CATDS: 3.5368678995808499E-2), 357 nM. Besides, the potency estimated from few doses in test [19] (compound concentrations: 100 nM and 1000 nM (sheet 'Samples'), CATDS: 2.8205864879245399E-2) was 529 nM; in [8] (compound concentrations: 100 nM and 1000 nM (sheet 'Samples'), CATDS: 1.8562598651845501E-2), 1370 nM; in test [13] (CATDS: 2.6904980441579199E-2) it was 578 nM; in [14] (CATDS: 3.75321125845825E-2), 325 nM; in [5] (compound concentrations: 100 nM and 1000 nM (sheet 'Samples'), CATDS: 3.6301330504794102E-2) it was 342 nM.
